# Experimental data published in the supplement of paper PMC8728848.
# Many of the other results were omitted from the sample, so the strongest signals are more common in it than they were.
# B1: CRT-1 (Homo sapiens), P27797 (protein)
# chain: MLLSVPLLLGLLGLAVAEPAVYFKEQFLDGDGWTSRWIESKHKSDFGKFVLSSGKFYGDEEKDKGLQTSQDARFYALSASFEPFSNKGQTLVVQFTVKHEQNIDCGGGYVKLFPNSLDQTDMHGDSEYNIMFGPDICGPGTKKVHVIFNYKGKNVLINKDIRCKDDEFTHLYTLIVRPDNTYEVKIDNSQVESGSLEDDWDFLPPKKIKDPDASKPEDWDERAKIDDPTDSKPEDWDKPEHIPDPDAKKPEDWDEEMDGEWEPPVIQNPEYKGEWKPRQIDNPDYKGTWIHPEIDNPEYSPDPSIYAYDNFGVLGLDLWQVKSGTIFDNFLITNDEAYAEEFGNETWGVTKAAEKQMKDKQDEEQRLKEEEEDKKRKEEEEAEDKEDDEDKDEDEEDEEDKEEDEEEDVPGQAKDEL
# Tests used:
# Assay in all cases: glycan array binding signal (z-score within array); higher = stronger binding
# Settings in all cases: glycan notation: IUPAC condensed, linker removed
# Gal3S(b1-3)GalNAc = target: Gal3S(b1-3)GalNAc
# How it was run: (§1)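 From the Consortium for Functional Glycomics database, 3228 arrays were curated, keeping only those whose protein sequence was available. Binding is given as a within-array Z-score averaged across arrays sharing a protein sequence and across linkers. Negative Z-scores can be read as non-binding.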
# Gal3S(b1-4)GlcNAc6S = target: Gal3S(b1-4)GlcNAc6S
# How it was run: as §1
# Gal6S(b1-4)Glc = target: Gal6S(b1-4)Glc
# How it was run: as §1
# Gal6S(b1-4)GlcNAc = target: Gal6S(b1-4)GlcNAc
# How it was run: as §1
# [1] = target: GalNAc(b1-3)Gal(a1-4)Gal(b1-4)GlcNAc(b1-3)Gal(b1-4)Glc
# How it was run: as §1
# GalNAc(b1-3)GlcNAc = target: GalNAc(b1-3)GlcNAc
# How it was run: as §1
# GalNAc(b1-6)GalNAc = target: GalNAc(b1-6)GalNAc
# How it was run: as §1
# [2] = target: Glc(a1-6)Glc(a1-6)Glc(a1-6)Glc
# How it was run: as §1
# [3] = target: GlcNAc(a1-4)Gal(b1-4)GlcNAc(b1-3)Gal(b1-4)[Fuc(a1-3)]GlcNAc(b1-3)Gal(b1-4)[Fuc(a1-3)]GlcNAc
# How it was run: as §1
# [4] = target: GlcNAc(a1-6)Gal(b1-4)GlcNAc
# How it was run: as §1
# [5] = target: GlcNAc(b1-3)Gal(b1-4)GlcNAc(b1-2)[GlcNAc(b1-3)Gal(b1-4)GlcNAc(b1-6)]Man(a1-6)[GlcNAc(b1-3)Gal(b1-4)GlcNAc(b1-2)Man(a1-3)]Man(b1-4)GlcNAc(b1-4)GlcNAc
# How it was run: as §1
# [6] = target: GlcNAc(b1-3)Gal(b1-4)GlcNAc(b1-3)Gal(b1-4)GlcNAc(b1-2)Man(a1-3)[GlcNAc(b1-3)Gal(b1-4)GlcNAc(b1-3)Gal(b1-4)GlcNAc(b1-2)Man(a1-6)]Man(b1-4)GlcNAc(b1-4)[Fuc(a1-6)]GlcNAc
# How it was run: as §1
# [7] = target: GlcNAc(b1-3)Gal(b1-4)GlcNAc(b1-3)Gal(b1-4)GlcNAc(b1-3)Gal(b1-4)GlcNAc(b1-3)Gal(b1-4)GlcNAc(b1-2)Man(a1-3)[GlcNAc(b1-3)Gal(b1-4)GlcNAc(b1-3)Gal(b1-4)GlcNAc(b1-3)Gal(b1-4)GlcNAc(b1-3)Gal(b1-4)GlcNAc(b1-2)Man(a1-6)]Man(b1-4)GlcNAc(b1-4)GlcNAc
# How it was run: as §1
# GlcNAc(b1-3)Man = target: GlcNAc(b1-3)Man
# How it was run: as §1
# [8] = target: Neu5Ac(a2-3)Gal(b1-3)GlcNAc(b1-2)[Neu5Ac(a2-3)Gal(b1-3)GlcNAc(b1-4)]Man(a1-6)[Neu5Ac(a2-3)Gal(b1-3)GlcNAc(b1-2)Man(a1-3)]Man(b1-4)GlcNAc(b1-4)GlcNAc
# How it was run: as §1
# [9] = target: Neu5Ac(a2-3)Gal(b1-4)GlcNAc(b1-6)[Neu5Ac(a2-3)Gal(b1-3)]GalNAc
# How it was run: as §1
# [10] = target: Neu5Ac(a2-3)Gal(b1-4)[Fuc(a1-3)]GlcNAc(b1-3)Gal(b1-4)GlcNAc
# How it was run: as §1
# [11] = target: Neu5Ac(a2-3)[GalNAc(b1-4)]Gal(b1-4)GlcNAc(b1-3)GalNAc
# How it was run: as §1
# [12] = target: Neu5Ac(a2-6)Gal(b1-4)GlcNAc(b1-2)Man(a1-3)[GlcNAc(b1-2)Man(b1-4)GlcNAc(b1-2)Man(a1-6)]Man(b1-4)GlcNAc(b1-4)GlcNAc
# How it was run: as §1
# [13] = target: Neu5Ac(a2-6)Gal(b1-4)GlcNAc(b1-2)Man(a1-3)[Man(a1-6)]Man(b1-4)GlcNAc(b1-4)GlcNAc
# How it was run: as §1
# [14] = target: Neu5Ac(a2-6)Gal(b1-4)GlcNAc(b1-2)Man(a1-3)[Neu5Ac(a2-6)Gal(b1-4)GlcNAc(b1-2)Man(a1-6)]Man(b1-4)GlcNAc(b1-4)GlcNAc
# How it was run: as §1
# [15] = target: Neu5Ac(a2-6)Gal(b1-4)GlcNAc(b1-3)Gal(b1-4)GlcNAc(b1-3)Gal(b1-4)GlcNAc(b1-2)Man(a1-3)[Neu5Ac(a2-6)Gal(b1-4)GlcNAc(b1-3)Gal(b1-4)GlcNAc(b1-3)Gal(b1-4)GlcNAc(b1-2)Man(a1-6)]GalNAc
# How it was run: as §1
# [16] = target: Neu5Ac(a2-6)Gal(b1-4)GlcNAc(b1-3)Gal(b1-4)GlcNAc(b1-3)GalNAc
# How it was run: as §1
# Neu5Ac(a2-6)GalNAc = target: Neu5Ac(a2-6)GalNAc
# How it was run: as §1
# [17] = target: Neu5Ac(a2-8)Neu5Gc(a2-3)Gal(b1-4)GlcNAc
# How it was run: as §1
# [18] = target: Neu5Gc(a2-3)Gal(b1-3)GlcNAc
# How it was run: as §1
# [19] = target: Neu5Gc(a2-8)Neu5Gc(a2-3)Gal(b1-4)GlcNAc
# How it was run: as §1
binder,measurement,setting,value
B1,glycan array binding signal (z-score),Gal3S(b1-3)GalNAc,-0.188
same,glycan array binding signal (z-score),Gal3S(b1-4)GlcNAc6S,-0.498
same,glycan array binding signal (z-score),Gal6S(b1-4)Glc,-0.297
same,glycan array binding signal (z-score),Gal6S(b1-4)GlcNAc,-0.673
same,glycan array binding signal (z-score),[1],0.488
same,glycan array binding signal (z-score),GalNAc(b1-3)GlcNAc,0.853
same,glycan array binding signal (z-score),GalNAc(b1-6)GalNAc,0.544
same,glycan array binding signal (z-score),[2],0.137
same,glycan array binding signal (z-score),[3],1.95
same,glycan array binding signal (z-score),[4],-0.513
same,glycan array binding signal (z-score),[5],2.14
same,glycan array binding signal (z-score),[6],1.91
same,glycan array binding signal (z-score),[7],0.27
same,glycan array binding signal (z-score),GlcNAc(b1-3)Man,0.915
same,glycan array binding signal (z-score),[8],-0.396
same,glycan array binding signal (z-score),[9],-0.461
same,glycan array binding signal (z-score),[10],0.745
same,glycan array binding signal (z-score),[11],-0.233
same,glycan array binding signal (z-score),[12],12.5
same,glycan array binding signal (z-score),[13],0.357
same,glycan array binding signal (z-score),[14],2.53
same,glycan array binding signal (z-score),[15],1.9
same,glycan array binding signal (z-score),[16],-1.62
same,glycan array binding signal (z-score),Neu5Ac(a2-6)GalNAc,0.869
same,glycan array binding signal (z-score),[17],-0.349
same,glycan array binding signal (z-score),[18],-0.645
same,glycan array binding signal (z-score),[19],-0.33
